Assay results taken from PubChem BioAssay (NCI).
The panel holds about 83,000 compounds, 20% with a hit somewhere; the sample as a whole holds those more often.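 Step 1: grow cells in 96-well plates. Step 2: add test compound at a single concentration. Step 3: incubate 48 h. Step 4: record percent growth.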 Unmarked numbers belong to inactive results. Calls of active or inactive are those of the source. How the source made its calls: active means growth percent below 10; inactive means the rest.

Tests used:
Assay in all cases: NCI-60 one-dose screen, 48 h (100 = growth as untreated, 0 = no growth, -100 = all killed)
Settings in all cases: 10 µM unless noted
[1] = tested on: DU-145 prostate
[2] = tested on: K-562 leukemia
[3] = tested on: MALME-3M melanoma
[4] = tested on: MDA-MB-231 breast
[5] = tested on: RXF 393 renal
[6] = tested on: SF-268 CNS
[7] = tested on: SF-295 CNS
[8] = tested on: SF-539 CNS
[9] = tested on: UACC-257 melanoma
[10] = tested on: M14 melanoma

Compound | growth [1] | growth [2] | growth [3] | growth [4] | growth [5] | growth [6] | growth [7] | growth [8] | growth [9] | growth [10]
COc1ccc(-c2nc3sc(C)cn3c2/C=C/C(=O)c2cc(OC)c(OC)c(OC)c2)cc1 | 82.2% | 75.6% | 39.3% | 39.5% | 84.5% | 73.4% | 51.3% | 77.6% | 50.8% | 43%
Fc1ccccc1Nc1ccc2nnc(-c3ccncc3)n2n1 | 110% | 93.4% | 103% | 101% | 113% | 101% | 112% | 106% | 105% | 104%
O=C1CCC(N2Cc3c(C#CCCCNC(=O)c4cc5c(o4)C(=O)c4ccccc4C5=O)cccc3C2=O)C(=O)N1 (configuration not stated) | -98.1% (active) | 16.2% | -97.6% (active) | -2.23% (active) | -15.4% (active) | -10.1% (active) | -87% (active) | -94.2% (active) | -79% (active) | -87.8% (active)
COC(=O)c1c2c(c(C)[n+]([O-])c1C)C(=O)C=C(NCc1ccc(F)c(Cl)c1)C2=O | -99% (active) | -7.41% (active) | -98.3% (active) | -25.6% (active) | -41.1% (active) | -9.98% (active) | -97.5% (active) | -89.7% (active) | -82.8% (active) | -88.4% (active)
CC(C)(C)[Si](C)(C)OC1[C@@H](CNC(=O)NC(=O)CCl)O[C@@H](n2cnc3c(N)ncnc32)[C@H]1O[Si](C)(C)C(C)(C)C (some centres not stated) | 23% | -33.9% (active) | -67.3% (active) | -76.8% (active) | -13.3% (active) | -76.6% (active) | -57.4% (active) | 15% |  | 23.3%
O=S(=O)(/N=C1C=C/C(=N\S(=O)(=O)c2ccccc2)c2ccccc2\1)c1ccccc1 | 117% | 91.8% | 107% | 98.3% | 107% | 104% | 116% | 123% | 95.1% | 112%
Clc1ccc(Nc2nc(Nc3ccccc3)nc(Nc3ccc(-c4cc(-c5ccc(Cl)cc5)on4)cc3)n2)cc1 | 32.6% | 40.2% | 64.5% | 60.5% | 74.6% | 61.7% | 54% | 54.2% | 70.1% | 41.4%
CCOC(=O)c1[nH]c2cc(Cl)ccc2c1[C@@H](C(=O)NC(C)(C)C)N(CC)C(=O)CCCCC#Cc1cccc2c1CN(C1CCC(=O)NC1=O)C2=O (some centres not stated) | 32.8% | 17.5% | -12.6% (active) | -50.1% (active) | -1.34% (active) | 25% | -5.32% (active) | 29.6% | 28.4% | 16.9%
COc1ccccc1-n1c(SCc2cc(OC)c(OC)c(OC)c2)nc2ccc(Cl)cc2c1=O | 30.1% | 12.7% | 33% | 55.7% | 61.5% | 41.6% | 31.9% | 64.6% |  | 15.9%
O=S(=O)(Nc1ccc(Cl)c(Cl)c1)c1ccc(-c2cnc(C3CC3)o2)cc1 | 15.3% | 16.2% | 53.3% | 28.4% | -19.4% (active) | 47.7% | 14.9% | -13.5% (active) | 63.1% | 14.1%
Cc1ccc(S(=O)(=O)N2CCc3ccc(O)c4c3C2Cc2ccc3c(c2-4)OCO3)cc1 (configuration not stated) | 10.3% | 15.1% | 61.8% | 6.15% (active) | 0.195% (active) | 37.2% | 14.3% | 3.96% (active) | 45.6% | 5.43% (active)
COc1cccc(C2C3=C(COC3=O)N(CCO)c3cc4c(cc32)CCC4)c1 (configuration not stated) | -26.5% (active) | 15.8% | 57.3% | -12% (active) | -3.06% (active) | 22.6% | -27.5% (active) | -17.9% (active) | 31.5% | -13.7% (active)
COc1ccc(/C=N/NC(=O)c2cnn(CC(O)Cc3ccccc3)c2N)cc1OC1CCCC1 (configuration not stated) | 91.2% | 99.5% | 99.4% | 86.1% | 85.8% | 98.3% | 83.8% | 87.3% | 110% | 99.5%
COc1cc2nc(SCc3cc(OC)c(OC)c(OC)c3)n(-c3ccccc3OC)c(=O)c2cc1OC | 81.8% | 27.3% | 63% | 77.5% | 78.1% | 69.9% | 73.8% | 89.9% |  | 77.1%
Cc1c(C)n(CC(O)CNC2CCCCC2C)c2ccccc12 (configuration not stated) | -67.2% (active) | 4.09% (active) | -64.1% (active) | -9.38% (active) | -90.2% (active) | -42.5% (active) | -45.7% (active) | -87.3% (active) | -75.8% (active) | -59.4% (active)
CC(C)(C)[Si](C)(C)OC1[C@@H](COC(N)=O)O[C@@H](n2cnc3c(N)ncnc32)[C@H]1O[Si](C)(C)C(C)(C)C (some centres not stated) | 75.1% | 7.16% (active) | 111% | 100% | 106% | 79.8% | 118% | 97.4% |  | 98.8%
Cc1nc(NC(=O)COc2cccc(/C=C3\COc4ccccc4C3=O)c2)sc1C | 63.1% | -65.2% (active) | -68.1% (active) | 0.962% (active) |  | -63.3% (active) | 25.3% | -63.9% (active) | -49% (active) | -79.4% (active)
COc1ccc(C2OCC(C)(C)CO2)cc1OC | 107% | 101% | 107% | 103% | 88% | 101% |  | 104% | 87.5% | 113%
O=C1C(OCCOc2ccccc2)=C(OCCOc2ccccc2)C(=O)c2ccccc21 | 56.7% | 66.4% | 54.7% | 70.5% | 79.4% | 77.2% |  | 94.9% | 14.8% | 51.4%
CC(C)OC1=C(Cl)C(=O)c2ccccc2C1=O | 119% | 22.8% | 111% | 85.6% | 99.6% | 93.5% |  | 38.4% | 89.6% | 97.8%
CC[Si](CC)(CC)OC1[C@@H](O[Si](CC)(CC)CC)[C@@H](CNC(=O)NC)O[C@H]1n1cnc2c(NC(=O)Nc3ccccc3)ncnc21 (some centres not stated) | 89.3% | 15.9% | 63.2% | 97.4% | 116% | 67.5% | 59% | 99% |  | 99.9%
Cc1ccc2c(c1)c(Sc1ccc(C(=O)NO)cc1)c1n2CN(C)CC1 | 11.7% | 11.5% | 26.6% | -32.2% (active) | 33% | 1.67% (active) | 11.8% | -35.1% (active) |  | 26%
C=CC(=O)N1CC2(CCC(n3nc(-c4ccc(Oc5ccccc5)cc4)c4c(N)ncnc43)CC2)C1 | -52.3% (active) | 3.48% (active) | -70.7% (active) | -31% (active) | -94.9% (active) | -81.1% (active) | -13.9% (active) | -94.4% (active) |  | -79.7% (active)
CC1=CN2C(=NC3=C(CCCC/C3=C\c3ccccc3)C2c2ccccc2)S1 (configuration not stated) | 108% | 98.2% | 89% | 103% |  | 96.9% | 79.1% | 92.3% |  | 107%
COCCOC1=C(Cl)C(=O)c2ccccc2C1=O | 38.7% | 8.89% (active) | 96.4% | 34.8% | 18.7% | 24.1% |  | -10.4% (active) | -17.3% (active) | 40.1%
FC(F)(F)c1ccc2c(c1)n1cnnc1c1nncn21 | 118% | 100% | 106% | 104% | 104% | 117% | 89.2% | 114% |  | 114%
CCOC(=O)C(CC(c1ccccc1)N1CCCCC1)[N+](=O)[O-] (configuration not stated) | 94.4% | 69.5% | 62% | 86.6% | 100% | 93% |  |  | 89% | 82.5%
O=c1nc(NO)[nH]c(=O)n1Cc1ccccc1 | 115% | 108% | 100% | 123% | 94.8% | 106% | 93.7% | 98.7% |  | 106%
